# Measured values taken from PubChem BioAssay AID1362 (SRMLSC, 2008).
# Screen size: about 190,000 compounds; about 4,000 (2.1%) were called active. Cut-off read from the data, not from the text of the source: active = inhibition above about 58%; inactive = the rest, inconclusive results apart; tested in S. cerevisiae. Only a selection was taken, and actives are over-represented in it overall.
# Assay: growth inhibition of WT strain, primary screen, mitochondrial fusion inhibitor project, WT and mutant strains, chemical genetic (AID 1362)
# Conditions: mitochondrial fusion phenotypic screen, at 10 µM
# [1] = WT strain, growth inhibition, stronger effect = higher value
Structure (SMILES),inhibition [1],inhibition (mutant strain inhibition) [%]
CCOC(=O)c1c(CN(C)C)n(-c2ccccc2)c2cc(Br)c(O)cc12,9.54% (inactive),7.76
C/C(=C\C(=O)c1ccccc1)Nc1cccc(O)c1,85.2% (active),17.2
O=C(Nc1ccon1)c1sc2ccccc2c1Cl,3.3% (inactive),0.77
O=C(O)C1CC=CCC1C(=O)Nc1ccccc1C(=O)N1CCN(c2ccccc2)CC1 (configuration not stated),-12.3% (inactive),-3.47
CCn1ccnc1CN1CCCC(C(=O)c2ccc3c4c(cccc24)CC3)C1 (configuration not stated),42.3% (inactive),36.2
O=C(NC(=S)Nc1cccc(-c2ccc(CO)o2)c1)c1cccs1,6.13% (inactive),12.3
O=C(CSc1nnc(-c2cccs2)n1-c1ccccc1)N1CCN(C(=O)c2ccco2)CC1,-17.6% (inactive),-21.2
CCOC(=O)c1ccccc1NS(=O)(=O)c1ccc(OC)cc1,38% (inactive),30.7
c1ccc(-c2cn3cccnc3n2)cc1,7.76% (inactive),-1.07
C/C(=N\NC(=S)NCc1ccccc1)C1CCCCC1,47.2% (inactive),53.3
O=C(Nc1ccnc(-c2ccncc2)n1)c1cccs1,-10.3% (inactive),11
CCS(=O)(=O)Nc1cccc(-c2cc(-c3ccccc3)c3cc(C)ccc3n2)c1,69.3% (active),-17.6
CCOC(=O)C1=C(c2ccc(OC)cc2)C(=O)c2ccccc2C1=O,68.3% (active),20.7
O=C(CO/N=C/c1ccc(OC(F)F)cc1)NCc1ccc(F)cc1,16.7% (inactive),27
COc1ccc(OC)c(C(=O)CSc2nnc(-c3cccs3)o2)c1,-7.87% (inactive),-26.6
OCCCC1CCCCN1Cc1nc(Cc2ccccc2Cl)no1 (configuration not stated),-11.6% (inactive),-5.21
O=C(NCCN1CCOCC1)Nc1cccc(Cl)c1,-7.63% (inactive),-3.81
CCOc1ccc(/C=C(/NC(=O)c2ccccc2)C(=O)NCCC(=O)O)cc1,-9.33% (inactive),4.17
Cc1ccc(NC2=C(Cl)C(=O)OC2OC(=O)c2ccccc2C)cc1 (configuration not stated),72.2% (active),69

Structure (SMILES),inhibition [1],inhibition (mutant strain inhibition) [%]
O=Cc1cn(Cc2ccccc2)nc1-c1cccnc1,-22.6% (inactive),3.85
Cc1ccc(C(=O)N2CCCC(c3ccccc3)=N2)cc1,10.8% (inactive),2.44
C/C(=N\NC(=S)NC(C)C)c1ccc(C(C)(C)C)cc1,70.2% (active),59
Fc1ccc(N2N=C(c3cccs3)CC2c2ccco2)c(F)c1 (configuration not stated),70.8% (active),10.1
CN(CCC#N)c1ncnc2scc(-c3ccccc3)c12,23.5% (inactive),28.2
COc1cc(C(=O)NCc2ccc(-n3cccc3)cc2)cc(OC)c1OC,4.37% (inactive),-13.6
C/C(=N/NC(=O)c1ccc(Br)o1)c1ccc(C)o1,-7.01% (inactive),-8.07
CN(C)c1ccc(/C=N/NC(=O)C(O)c2ccc(Br)cc2)cc1 (configuration not stated),-4.38% (inactive),1.15
Cc1nc(N2CCN(c3ccccn3)CC2)c2c(C)c(C(=O)Nc3ccc(F)cc3)sc2n1,38.7% (inactive),11.3
CN(C)c1ccc(/C=N/Nc2cc(N3CCOCC3)nc(N3CCOCC3)n2)cc1,2.15% (inactive),-1.62
CCn1c(SCC(=O)Nc2nc3ccc(OC)cc3s2)nnc1-c1ccoc1C,42% (inactive),9.68
CC(C)Oc1ccc(Cc2n[nH]c(=S)n2Cc2ccccc2)cc1Cl,66.9% (active),17.8
C/C(=C\C(=O)c1cccnc1)Nc1ccc(C)c(C)c1,21.1% (inactive),23
CSc1cccc(NC(=S)N(C(C)C)C(C)c2ccccn2)c1 (configuration not stated),31.2% (inactive),20.5
COc1ccccc1CCNC(=O)CSc1nnc2ccc(-c3cccnc3)nn12,-7.72% (inactive),2.87
COc1ccc(CN2CC(C(=O)NCCN3CCN(c4ccccc4F)CC3)CC2=O)cc1 (configuration not stated),5.07% (inactive),14.3
OCCC1CN(Cc2ccc3nsnc3c2)CCN1C1CCCC1 (configuration not stated),2.03% (inactive),2.69
CCC(C(=O)OCC(=O)Nc1ccc(C(=O)Nc2ccc(OC)cc2)cc1)c1ccccc1 (configuration not stated),12.9% (inactive),-13.4
CN(C)CCOc1ccc(Cl)cc1C(C)(C)C,27.8% (inactive),4.52

Structure (SMILES),inhibition [1],inhibition (mutant strain inhibition) [%]
CN(NC(=O)C1CC(=O)N(c2ccccc2)C1)C1=NS(=O)(=O)c2ccccc21 (configuration not stated),-6.62% (inactive),8.77
COC(=O)C1=C(C)N(C)C(=S)NC1c1cc(OC)ccc1OC (configuration not stated),4.73% (inactive),3.84
O=C(Nc1cccc(S(=O)(=O)N2CCCCC2)c1)c1ccc2c(c1)OCO2,9.86% (inactive),4.97
O=C(NCc1ccccn1)Nc1ccc(F)cc1,-29.6% (inactive),-0.93
O=C(Nc1ccccc1)Nc1nc2ccccc2s1,-5.57% (inactive),-20.5
O=C(NNS(=O)(=O)c1ccc(F)cc1)c1cnccn1,-14.2% (inactive),8.1
CC1(C)CC(=O)c2cnc3nc4ccccc4n3c2C1,16.6% (inactive),-7.45
O=C(COc1ccc(S(=O)(=O)N2CCCCC2)cc1)NCc1ccccn1,14.7% (inactive),2.79
COC(=O)C1=C(C)N(C(C)c2ccccc2)C(=O)/C1=C\c1ccco1 (configuration not stated),58.3% (active),-4.58
CN(C)CCSc1nc(N)c2c3c(sc2n1)COC(C)(C)C3,-20.9% (inactive),-1.39
CCOC(=O)/C(=C\c1ccc([N+](=O)[O-])cc1)C(=O)c1cc(C(C)=O)c(Nc2ccccc2)s1,84.2% (active),50.2
c1ccc2c(NC3C4CC5CC(C4)CC3C5)nc(N3CCOCC3)nc2c1 (configuration not stated),69.3% (active),45.5
Cc1ccccc1OCC(O)CN1CCN(c2ccccn2)CC1 (configuration not stated),5.12% (inactive),6.35
Cc1cccc(N=C2NN=C(c3c[nH]c4ccccc34)CS2)c1,13.8% (inactive),-10.5
COC(=O)c1ccc(NC(=O)c2ccccc2NS(=O)(=O)c2ccccc2)cc1,6.94% (inactive),15.7
c1ccc2sc(NN=C3CCCC3)nc2c1,1.96% (inactive),-13.6
COc1cccc(NC(=S)N(CCc2c(C)[nH]c3ccccc23)Cc2ccco2)c1,63.2% (active),-12.2
CCn1nc(C)cc1C(=O)N1CCCC(C(=O)c2cccc(OC)c2)C1 (configuration not stated),-20.3% (inactive),1.68
